From PubChem BioAssay
Shown is part of a subset that was picked to be rich in hits.
ALR inh: inhibitors of human ALR sulfhydryl oxidase, primary screen, biochemical, H2O2 detection, HRP-luminol luminescence, single point; purified ALR, DTT oxidation; inhibition, % (test concentration not listed); FAD-linked sulfhydryl oxidase ALR (Homo sapiens), P55789; AID 485317, 2010; 290,000 tested, 3.8% active;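 active means mean replicate inhibition above about 79%, with every replicate also reaching it, limit read from the data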
Target sequence (P55789 whole entry, looked up): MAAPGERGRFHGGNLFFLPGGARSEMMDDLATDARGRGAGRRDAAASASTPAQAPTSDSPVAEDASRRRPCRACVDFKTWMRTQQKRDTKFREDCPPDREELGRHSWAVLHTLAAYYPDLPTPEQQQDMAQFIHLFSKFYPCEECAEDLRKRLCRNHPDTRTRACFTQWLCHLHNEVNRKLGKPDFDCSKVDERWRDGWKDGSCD
ARNT TACC3 PPI: disruptors of ARNT/TACC3 protein interaction, primary screen, biochemical, AlphaScreen, single concentration; Transforming acidic coiled-coil-containing protein 3 (Homo sapiens), Q9Y6A5; AlphaScreen His-ARNT PAS-B/GST-TACC3 binding, luminescence; TACC3 fragment carries E629A point mutation; inhibition, % at 9.99 µM; 390,000 tested, 0.66% active;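 active means mean inhibition of replicates at least 50% and at least half of replicates each reaching 50%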;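 further: 0% = complete ARNT plus TACC3 wells and 100% = ARNT alone without TACC3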
PglD inh: C. jejuni PglD acetyltransferase inhibitors, primary screen, biochemical, DTNB colorimetric, single point. UDP-N-acetylbacillosamine N-acetyltransferase PglD (Campylobacter jejuni). purified PglD enzyme, DTNB colorimetric CoA detection. inhibition, % at 12.5 µM. 360,000 tested, 0.098% active. AID 602405, 2012; in the data active means inhibition above about 16%, passing the limit was not always enough
CendR NRP1 mod: modulators of CendR peptide binding to NRP-1, primary screen, biochemical, fluorescence polarization, uHTS | 360,000 tested, 0.85% active | Neuropilin-1 (Homo sapiens), O14786 | AID 602438, 2012 | FAM-RPARPAR peptide binding to NRP-1 | inhibition, % at 25 µM;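 active means inhibition or corrected inhibition above about 18%, plus a signal ratio from 0.5 to 1.5, limit read from the data, passing the limit was not always enough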
ERp5 inh: inhibitors of ERp5-driven insulin aggregation, primary screen, biochemical, turbidity, absorbance 650 nm, single point | Protein disulfide-isomerase A6 (Homo sapiens), Q15084 | 90 min | inhibition, % at 9.99 µM | 350,000 tested, 0.05% active | AID 651711, 2012;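 active means mean replicate inhibition above about 25%, with every replicate also reaching it, limit read from the data, passing the limit was not always enough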
PDI turbidity: inhibitors of human PDI, primary screen, biochemical, turbidity, single point, plate reader; Protein disulfide-isomerase (Homo sapiens), P07237; PDI insulin aggregation turbidity, A650, 90 min; inhibition, % at 10 µM; 350,000 tested, 0.052% active;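 active means mean inhibition across replicates of 30% or more, whatever share of single replicates reach that level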
The depositor's hits bear a star.

What do the screens show for `CCCS(=O)(=O)N1CCCC(C(=O)NCCCN(CC)c2cccc(C)c2)C1` (centres undefined)?
ALR inh: 99*; ARNT TACC3 PPI: -6; PglD inh: 1; CendR NRP1 mod: -8; PDI turbidity: -13

Results for CN(C)Cc1cn(CC[C@H]2CC[C@@H](NS(=O)(=O)c3ccccc3)[C@@H](CO)O2)nn1 ?
ARNT TACC3 PPI: -11; PglD inh: 61; ERp5 inh: 0

Results for CCN1CCN(c2cc(C)c3cc(NC(=O)c4ccc(OC)c(OC)c4)ccc3n2)CC1 ?
ARNT TACC3 PPI: -1; PglD inh: 4; CendR NRP1 mod: -20; ERp5 inh: -1; PDI turbidity: -2

What do the screens show for `CC(=C/c1ccccc1)/C=N/n1c(-c2ccco2)n[nH]c1=S`?
ALR inh: 97*; ARNT TACC3 PPI: 9; PglD inh: 1; CendR NRP1 mod: -18; ERp5 inh: -1; PDI turbidity: 5

Results for Cc1cccc(N2CCN(Cc3cc(=O)n4ccsc4n3)CC2)c1C ?
ALR inh: 2; ARNT TACC3 PPI: 0; PglD inh: -3; CendR NRP1 mod: -18; PDI turbidity: -6

What do the screens show for `C[C@@H]1CCCCO[C@H](CN(C)S(=O)(=O)c2ccc(Cl)cc2)[C@H](C)CN([C@H](C)CO)C(=O)c2cc(NC(=O)Cc3ccccc3)ccc2O1`?
ARNT TACC3 PPI: 20; PglD inh: 3; ERp5 inh: -2

Results for COc1ccc(C2=NS(=O)(=O)N(C)C(C(=O)Nc3ccc(C)cc3)=C2)cc1 ?
ALR inh: -4; ARNT TACC3 PPI: 19; PglD inh: 0; CendR NRP1 mod: 4; ERp5 inh: 2

How did C[C@@H]1CN([C@@H](C)CO)C(=O)c2cc(NS(=O)(=O)c3cn(C)cn3)ccc2O[C@H]1CN(C)Cc1ccc(C(=O)Nc2ccccc2N)cc1 do in these assays?
ARNT TACC3 PPI: -3; PglD inh: -1; ERp5 inh: -1

What do the screens show for `C=CCN=C1NN=C(c2cc(C)n(CCOC)c2C)CS1`?
ALR inh: -1; ARNT TACC3 PPI: 7; CendR NRP1 mod: 7; ERp5 inh: 3; PDI turbidity: -3

Results for CC1CN(C(=O)c2ccccc2NS(=O)(=O)c2ccc(Cl)cc2)CC(C)O1 (centres undefined) ?
ALR inh: 2; ARNT TACC3 PPI: -5; PglD inh: -2; CendR NRP1 mod: 19*; ERp5 inh: 1; PDI turbidity: 3

How did Cc1ccccc1-c1ccc([C@H]2[C@@H](CO)N3CCCCN(S(C)(=O)=O)C[C@H]23)cc1 do in these assays?
ARNT TACC3 PPI: -2; PglD inh: 2; ERp5 inh: -8

How did COc1cc(CC2COC(=O)C2(O)Cc2ccc(O)c(OC)c2)ccc1O (centres undefined) do in these assays?
ALR inh: 87*; ARNT TACC3 PPI: -9; PglD inh: 0; CendR NRP1 mod: 1; ERp5 inh: 1

What do the screens show for `Cc1noc(NS(=O)(=O)c2ccc(NC(=O)c3oc4ccc(Cl)cc4c3C)cc2)c1C`?
ALR inh: 98*; ARNT TACC3 PPI: 6; PglD inh: 2; CendR NRP1 mod: -4; ERp5 inh: 0; PDI turbidity: -20

How did CC(C)Oc1ccc(CSC(=N)N)cc1 do in these assays?
ALR inh: 98*; ARNT TACC3 PPI: -26; PglD inh: 2; CendR NRP1 mod: 15; PDI turbidity: -4

Results for Nc1ccc2nc(CCc3ccccc3)[nH]c2c1 ?
ALR inh: 99*; ARNT TACC3 PPI: 3; CendR NRP1 mod: 3; ERp5 inh: -2; PDI turbidity: -6

Results for O=c1c(O[C@@H]2O[C@H](CO)C(O)C2O)c(-c2ccc(O)c(O)c2)oc2cc(O)cc(O)c12 (some centres undefined) ?
ALR inh: 100*; ARNT TACC3 PPI: 17; PglD inh: 2; CendR NRP1 mod: -9; PDI turbidity: 41*

Results for CCc1cccc(CC)c1NC(=O)/C(C#N)=C/c1ccccc1C(F)(F)F ?
ALR inh: -53; ARNT TACC3 PPI: -8; PglD inh: -1; CendR NRP1 mod: 6; PDI turbidity: 8

What do the screens show for `S=c1[nH]nc(COc2ccccc2)n1/N=C/c1ccc(Br)s1`?
ALR inh: 95*; ARNT TACC3 PPI: 4; PglD inh: 3; CendR NRP1 mod: 4; PDI turbidity: -2

What do the screens show for `CN(C)c1ccc(CNS(=O)(=O)c2ccc3c(c2)NC(=O)CS3)cc1`?
ALR inh: 99*; ARNT TACC3 PPI: -4; PglD inh: 6; CendR NRP1 mod: 10; ERp5 inh: 1; PDI turbidity: -3

How did CC1C/C(=C\c2cccnc2)C(=O)/C(=C/c2cccnc2)C1 (centres undefined) do in these assays?
ALR inh: 96*; ARNT TACC3 PPI: 2; CendR NRP1 mod: 7; PDI turbidity: 6

How did CC(O)(c1ccc(F)c(F)c1)c1nc(-c2cccc(F)c2)cs1 (centres undefined) do in these assays?
PglD inh: 2; CendR NRP1 mod: 3; ERp5 inh: 0; PDI turbidity: 3

What do the screens show for `Cc1cc(C(C#N)c2ccccc2)n2ncnc2n1` (centres undefined)?
ALR inh: 62; ARNT TACC3 PPI: 8; PglD inh: 2; CendR NRP1 mod: -7; PDI turbidity: 4

How did O=C(Cc1ccccc1)NNc1c2ccccc2nc2ccccc12 do in these assays?
ALR inh: 98*; ARNT TACC3 PPI: -2; CendR NRP1 mod: 0; ERp5 inh: 0; PDI turbidity: 3

Results for COc1ccc2c3c([nH]c2c1)[C@H](CO)N(C(=O)C1CC1)CC31CCN(S(C)(=O)=O)CC1 ?
ERp5 inh: 2

Results for CC(C)(C)CC(C)(C)NC(=S)Nc1ccc2nc(-c3ccccn3)c(-c3ccccn3)nc2c1 ?
ALR inh: -14; ARNT TACC3 PPI: 5; PglD inh: -2; CendR NRP1 mod: -80; PDI turbidity: 0

Results for C[C@H](NC(=O)C[C@H]1CC[C@@H]2[C@@H](COc3ccc(NS(=O)(=O)c4ccc(Cl)cc4)cc3C(=O)N2C)O1)c1ccccc1 ?
ARNT TACC3 PPI: -4; PglD inh: -1; ERp5 inh: 2

Results for CC(=O)Nc1ccc2c(c1)C(=O)N(C)[C@@H]1CC[C@H](CC(=O)NCc3ccc(Cl)cc3)O[C@H]1CO2 ?
ARNT TACC3 PPI: -2; PglD inh: -97; ERp5 inh: 2

What do the screens show for `CCCn1c(C(C)NC(=O)c2ccccc2)n[nH]c1=S` (centres undefined)?
ALR inh: 94*; ARNT TACC3 PPI: -10; CendR NRP1 mod: -3; ERp5 inh: 0; PDI turbidity: -1

Results for CN1C(=O)NC(c2ccccc2)(C(F)(F)F)S/C1=C(/C#N)c1nnc(N2CCOCC2)n1-c1ccccc1 (centres undefined) ?
ALR inh: 8; ARNT TACC3 PPI: -3; CendR NRP1 mod: 4; ERp5 inh: 2; PDI turbidity: -5
